Measured values as given in PubChem BioAssay (Tox21).
Inconclusive results are not listed. Active and inactive are the calls of the source. Calls come from the whole dose curve; as a rule, active = well fitted activation curve with a large enough effect in the repeat runs; inconclusive = weak or mixed curves; inactive = flat fitted curve, though single readings scatter. Where a SMILES comes first, the peptide text is derived from it. [ ]: non-standard residue; d: D form. pGlu = O=C1CC[C@@H](C(=O)O)N1

Experiment: A CellTox Green Cytotoxicity Assay to monitor cytotoxicity in HepG2 cells - 16 hour (AID 1224876); note: nearly all actives have a fitted effect of over 45% in size
Conditions: CellTox Green fluorescence; series mostly up to 76.8 µM
Procedure, shortened: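 First, HepG2 cells (600/well) mixed with reagent were plated; second, after 5 h at 37 C they received compounds via pintool; third, fluorescence was measured at 0 h through 40 h at 8 h intervals.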

Row | Compound | outcome
1 | O=S(=O)(O)c1cc(O)c(O)c(S(=O)(=O)O)c1 | inactive
2 | C[C@H]1[C@H](NC(=O)/C(=N/OC(C)(C)C(=O)O)c2csc(N)n2)C(=O)N1S(=O)(=O)O (stereo in doubt) | inactive
3 | CC1=NN(c2cc(S(=O)(=O)O)ccc2Cl)C(=O)C1N=Nc1ccccc1 (stereo not drawn) | inactive
4 | O=S(=O)(O)c1cccc(S(=O)(=O)O)c1 | inactive
5 | NCCCC(N)(C(=O)O)C(F)F (stereo not drawn) | inactive
6 | CCC(C(=O)NC(=O)NC(C)=O)c1ccccc1 (stereo not drawn) | inactive
7 | CC(C)NNC(=O)c1ccncc1 | inactive
8 | NCCCC[C@H](N[C@@H](CCc1ccccc1)C(=O)O)C(=O)N1CCC[C@H]1C(=O)O | inactive
9 | CC1=CC(=O)[C@H]2C[C@@H]1C2(C)C | inactive
10 | CN(C)C(=O)Oc1cccc([N+](C)(C)C)c1 | inactive
11 | CC[C@H]1OC(=O)[C@H](C)[C@@H](O[C@H]2C[C@@](C)(OC)[C@@H](O)[C@H](C)O2)[C@H](C)[C@@H](O[C@@H]2O[C@H](C)C[C@H](N(C)C)[C@H]2O)[C@](C)(OC)C[C@@H](C)C(=O)[C@H](C)[C@@H](O)[C@]1(C)O | inactive
12 | COC(=O)C1=C(C)NC(C)=C(C(=O)OC(C)C)C1c1cccc2nonc12 (stereo not drawn) | inactive
13 | CCCCCCCCCCCCCCC(=O)O | inactive
14 | CN1CCC(=C2c3ccccc3CCc3cccnc32)CC1 | inactive
15 | CCCc1ncc(C[n+]2ccccc2C)c(N)n1 | inactive
16 | CCOC(=O)c1cnc2c(cnn2CC)c1NN=C(C)C | inactive
17 | CC(C(=O)O)c1cccc(Oc2ccccc2)c1 (stereo not drawn) | inactive
18 | CCNC(=O)[C@@H]1CCCN1C(=O)[C@H](CCCN=C(N)N)NC(=O)[C@H](CC(C)C)NC(=O)CNC(=O)[C@H](Cc1ccc(O)cc1)NC(=O)[C@H](CO)NC(=O)[C@H](Cc1c[nH]c2ccccc12)NC(=O)[C@H](Cc1cnc[nH]1)NC(=O)[C@@H]1CCC(=O)N1 ([pGlu]HWSYGLRP-NHEt) | inactive
